# Screening results as filed in PubChem BioAssay.
# TEAD-YAP inh = TEAD-YAP interaction inhibition | inhibition, % at 9.12 µM | actives 1.4% (n = 640,000) | HEK-TIYL cells, TEAD-Gal4/YAP UAS-luciferase luminescence; in the data active = inhibition above about 32%;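 also: 0% = median of test compound wells and 100% = reference inhibitor wells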
# FBW7 act = human FBW7 E3 ligase activation, primary screen; Q969H0; AlphaScreen FBW7–phospho-cyclin E peptide binding, activator screen; normalized activity (activation), % at 26.1 µM; actives 0.13% (n = 650,000); in the data active = normalized activity above about 1.9%;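 also: purified mutant Fbw7 with reduced substrate affinity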
# GPR151 ag = activators of human GPR151; PathHunter beta-arrestin GPR151 cells, luminescence; activation, % at 11.2 µM; actives 1% (n = 650,000); in the data active = activation above about 4.9%;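 also: 0% = median of compound wells and 100% = cells with positive control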
# MITF primary = inhibitors of human MITF. AlphaScreen MITF homodimerization, bead proximity signal. actives 0.91% (n = 650,000). inhibition, % at 2.6 µM. O75030. AID 1259374; in the data active = inhibition above about 50%;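 also: 0% = vehicle wells with protein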
# * marks the source's active call; other numbers are inactive results. A selection: hits, their analogues and other compounds. The true share with any hit is near 3.5%.
SMILES,TEAD-YAP inh,FBW7 act,GPR151 ag,MITF primary
N#Cc1ccc(-c2cnc3ccc(NCCc4ccccn4)nn23)cc1,63*,2,-1,13
CC(C)OCCCNC(=O)c1cc2c(Cl)nc3ccccc3c2s1,-5,0,0,22
CCCc1ccc(OCC(=O)Nc2nccs2)cc1,81*,0,-4,0
Cc1ccccc1NC(=O)CSC1=C(C#N)C(c2ccco2)C2=C(CCCC2=O)N1 (stereo not given),45*,0,0,13
COc1cccc(N2CCN(C(=O)c3ccc(CS(=O)c4ccc(C)cc4)o3)CC2)c1 (stereo not given),63*,0,0,-6
NC(=O)c1cc(Br)cc(Br)c1O,-3,0,-1,10
CC1=NC(Nc2nc(C)c3cc(C)ccc3n2)=NC(C)(C)C1,37*,1,-1,-8
CN(CC1CCCCO1)C(=O)CCc1nnc(Cc2c[nH]c3ccccc23)o1 (stereo not given),1,0,0,-6
COc1ccc(N(/C=C2\Sc3ccccc3C2=O)C(=O)c2ccc(C)cc2)cc1,41*,0,-9,-7
CCCOc1ccc(-c2csc(NC(=O)c3ccccc3NS(=O)(=O)c3ccc(C)cc3)n2)cc1,26,0,1,13
CC(C)N(CCNc1nc(Cl)nc2c1ncn2CCN1CCCC1=O)C(C)C,-6,0,0,8
CC1=C(C(=O)Nc2ccccc2C)C(c2ccccc2)C(C#N)=C(SCC(=O)Nc2ccccc2C)N1 (stereo not given),2,0,1,23
O=C1CCCC2=C1C(c1cccc(F)c1Br)n1c(nc3ccccc31)N2 (stereo not given),36*,0,1,13
CCOc1ccc(S(=O)(=O)Oc2ccc(Cl)cc2)cc1,1,0,-1,-27
c1ccc(CNc2ccc3ncc(-c4ccco4)n3n2)nc1,53*,-1,0,-11
Cc1cc(C)nc(N/N=C/c2sc(N3CCOCC3)nc2-c2ccccc2)n1,46*,0,2,5
CCOc1ccc(/C(O)=C2/C(=O)C(=O)N(c3ccccc3)C2c2ccccc2)cc1 (stereo not given),7,0,-1,-1
CC(C)(C)C(=O)NCC1Cc2cccc(-c3ccc(S(C)(=O)=O)cc3)c2O1 (stereo not given),-7,0,0,18
CC1=NN(c2ccc(Br)cc2)C(=O)/C1=C\c1ccc(-c2c(Br)cc([N+](=O)[O-])cc2Br)o1,-2,0,-1,14
Oc1ccc(/C=C/c2ccc3ccccc3n2)cc1,85*,1,-10,-6
CC1CCCCC1NC(=O)CN(C)S(=O)(=O)c1ccc2nc(-c3ccccc3)[nH]c2c1 (stereo not given),26,0,1,54*
CCc1ccc(NC(=O)c2ccc(C)c(NC(C)=O)c2)cc1,-83,0,1,2
CCCCOc1ccc(C(=O)Nc2nc(-c3ccccc3)c(C(=O)c3ccccc3)s2)cc1,-10,0,1,2
CCOC(=O)c1c(C)[nH]c2ccc(Oc3nc(OC)cc(OC)n3)cc12,41*,0,2,-3
CCNS(=O)(=O)c1ccc(CCC(=O)Nc2ccc(Oc3ccccc3)cc2)cc1,16,0,1,25
SMILES,TEAD-YAP inh,FBW7 act,GPR151 ag,MITF primary
Cc1ccc(-c2cn3c(n2)sc2cc(C(=O)N4CCC(C(N)=O)CC4)ccc23)cc1,-39,1,0,6
Cc1ccccc1-n1nc2c(c1NC(=O)c1cccc(Cl)c1)CS(=O)(=O)C2,3,0,3,-2
NC(=O)CSc1nc2nccnc2c(=O)n1Cc1ccccc1,1,0,0,0
O=S(=O)(c1ccc(-c2csc(N/N=C/c3cccs3)n2)cc1)N1CCCC1,51*,1,-1,7
CC(C)(C)c1nnc(N/N=C/c2cc(Br)ccc2O)n(N)c1=O,75*,0,2,63*
COc1ccc(-n2ncc3c(Nc4cccc(OC)c4)ncnc32)cc1,46*,0,1,4
COC(=O)c1ccc(C2C3=C(CC(C)(C)CC3=O)N(c3ccc(Cl)c(Cl)c3)C3=C2C(=O)CC(C)(C)C3)cc1,-2,0,1,20
CCNC(=S)NNc1ccc([N+](=O)[O-])cc1,14,0,-1,3
S=c1[nH]ncn1/N=C/c1ccc(N2CCOCC2)cc1,73*,1,-2,16
Cc1ccc2nc3c(cc(C#N)c(=N)n3Cc3ccco3)c(=O)n2c1,-4,0,0,-12
CCOC(=O)CSc1nc2ccccc2[nH]1,-6,0,1,14
Cc1cc(NC2CCN(Cc3ccccc3)CC2)nc(NCc2cccnc2)n1,-2,0,0,-2
CCOc1ccccc1N1CCN(C(=O)C2CCN(Cc3ccccc3O)CC2)CC1,9,0,-1,62*
Nc1ccc2oc(-c3ccccc3)nc2c1,-35,0,-4,1
